Measurements reported in paper PMC5540273 (PLoS ONE, 2017).

Experiments:
Conditions in all cases: concentration: 1 μM, replicates: in singlicate; n = 1
[1] = system: SgK110
[2] = system: T1, TAK1
T1 construct: gene MAP3K7

[3] = system: TAOK1
[4] = system: TAOK2
[5] = system: TAOK3
[6] = system: TBK1
[7] = system: TEC
[8] = system: TESK1
[9] = system: TGFBR1
[10] = system: TGFBR2
[11] = system: TIE1
[12] = system: T2, TIE2
T2 construct: gene TEK

[13] = system: TLK1
[14] = system: TLK2
[15] = system: TNIK
[16] = system: TNK1
[17] = system: TNK2
[18] = system: TNNI3K
[19] = system: T3, TRKA
T3 construct: gene NTRK1

[20] = system: TRKB
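Also: KINOMEscan kinase panel screen.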

Row | SMILES | %Inh [1] [%] | %Inh [2] [%] | %Inh [3] [%] | %Inh [4] [%] | %Inh [5] [%] | %Inh [6] [%] | %Inh [7] [%] | %Inh [8] [%] | %Inh [9] [%] | %Inh [10] [%] | %Inh [11] [%] | %Inh [12] [%] | %Inh [13] [%] | %Inh [14] [%] | %Inh [15] [%] | %Inh [16] [%] | %Inh [17] [%] | %Inh [18] [%] | %Inh [19] [%] | %Inh [20] [%]
1 | CC(=O)Nc1n[nH]c2ncc(-c3ccccc3)cc12 [SB-548492] | 3 | 20 | 27 | 24 | 8 | 29 | 1 | 6 | 0 | 0 | 0 | 21 | 6 | 0 | 12 | 0 | 0 | 0 | 90.1 | 25
2 | Clc1cc(Nc2ncnc3cc[nH]c23)ccc1OCc1ccccn1 | 0 | 9 | 0 | 0 | 0 | 4 | 0 | 7 | 15 | 0 | 10 | 23 | 26 | 4 | 22 | 0 | 5 | 2 | 2 | 12
3 | Cn1ccc2ncnc(Nc3ccc(Oc4cccc(Cl)c4)c(Cl)c3)c21 | 11 | 25 | 0 | 0 | 0 | 28 | 96.7 | 13 | 4 | 0 | 0 | 26 | 22 | 9 | 17 | 0 | 0 | 11 | 0 | 0
4 | Fc1cccc(COc2ccc(Nc3ncnc4sc(-c5ccc[nH]5)cc34)cc2Cl)c1 [GW707818] | 0 | 0 | 10 | 8 | 14 | 2 | 0 | 5 | 37 | 3 | 0 | 16 | 25 | 11 | 0 | 0 | 13 | 13 | 22 | 0
5 | FC(F)(F)c1cc(Nc2nccc(-c3c(-c4ccc(Cl)cc4)nn4ncccc34)n2)ccc1Cl [GW829351] | 23 | 0 | 0 | 2 | 0 | 2 | 0 | 0 | 21 | 0 | 0 | 0 | 0 | 0 | 12 | 21 | 0 | 0 | 0 | 0
6 | CCC(CC)(CC)n1cnc2c(N)ncnc21 [SKF-97620] | 8 | 6 | 48 | 2 | 22 | 15 | 35 | 0 | 52 | 0 | 21 | 8 | 27 | 2 | 100 | 6 | 0 | 0 | 41 | 26
7 | CN1CCC(n2cnc(-c3ccc(F)cc3)c2-c2ccnc(NC3CCNCC3)n2)CC1 [SB-229482] | 0 | 34 | 0 | 0 | 0 | 0 | 0 | 7 | 28 | 16 | 0 | 0 | 11 | 0 | 1 | 16 | 0 | 0 | 17 | 26
8 | Nc1nc(-c2ccccn2)c(-c2ccnc3ccccc23)s1 [GW548057] | 0 | 20 | 0 | 0 | 0 | 12 | 8 | 0 |  | 50 | 0 | 0 | 12 | 4 | 33 | 0 | 5 | 0 | 49 | 0
9 | Fc1ccc(Nc2nccc(-c3c(-c4ccc(Cl)cc4)nn4ncccc34)n2)cc1F [GW829058] | 9 | 38 | 10 | 16 | 27 | 31 | 8 | 16 | 0 | 0 | 38 | 18 | 0 | 12 | 89 | 24 | 0 | 3 | 13 | 0
10 | Fc1cccc(COc2ccc(Nc3ncnc4cc[nH]c34)cc2Cl)c1 | 0 | 8 | 0 | 0 | 0 | 4 | 18 | 0 | 9 | 0 | 0 | 5 | 25 | 12 | 11 | 0 | 27 | 5 | 2 | 17
11 | Cl.c1ccc(Cn2ccc3cc(Nc4ncnc5ccccc45)ccc32)cc1 [GW275568] | 0 | 6 | 0 | 23 | 0 | 39 | 4 | 9 | 29 | 0 | 0 | 0 | 19 | 0 | 0 | 0 | 12 | 18 | 5 | 0
12 | CCCc1ccc(S(=O)(=O)NC2CCN(c3ccnc(Nc4ccc(OC)cc4)n3)C2)cc1 (centres unmarked) [GSK1379737] | 0 | 0 | 0 | 0 | 0 | 0 | 0 | 36 | 28 | 0 | 34 | 0 | 0 | 0 | 0 | 0 | 11 | 6 | 0 | 23
